PubChem BioAssay AID651640 (Broad Institute, 2012)
“And” between values parts separate entries of the source, which are not always exact repeats. Equal values may be shown once. Out of some 350,000 compounds screened, about 6,000 (1.7%) were called active. Inconclusive results (about 5%) are left out. Cut-off read from the data, not from the text of the source: active = CPE inhibition above about 20% (passing the limit was not always enough); inconclusive = no clear call, values can overlap the other calls; tested in BHK-21 cells. The sample as a whole holds a higher share of actives than the screen did. The source holds several records for some structures; these can differ, active in one and inactive in another.

Assay: protection of cells from dengue 2 killing – plate reader, single concentration, primary screen (AID 651640);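 note: 0% = median of neutral control wells and 100% = median of positive control wells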
Conditions: DENV2-infected cells, cytopathic effect rescue, at 9.99 µM, stronger effect = higher value
In the case of O=C(C[C@@H]1C[C@H]2c3cc(NC(=O)NC4CCCCC4)ccc3O[C@H]2[C@H](CO)O1)NCc1ccncc1, the CPE inhibition was -3.13% (inactive). In the case of N#C[C@H]1[C@H](c2ccc(C#Cc3ccc(F)cc3)cc2)[C@@H](CO)N1C(=O)C1CCCC1, the CPE inhibition was 22.7% (active). With O=C(NC1CCC1)[C@H]1[C@H](CO)[C@H]2Cn3c(ccc(C4=CCCCC4)c3=O)[C@@H]1N2CC1CC1 the CPE inhibition was -0.675% (inactive). With CCCN1[C@H](C(=O)NC2Cc3ccccc3C2)[C@@H](CO)[C@@H]2Cn3c(cccc3=O)[C@@H]21 the CPE inhibition was -9.85% (inactive). With C[C@@H]1CCCCO[C@@H](CN(C)CC2CCCCC2)[C@H](C)CN([C@H](C)CO)C(=O)c2cc(NC(=O)C3CCCCC3)ccc2O1 the CPE inhibition was -14.3% (inactive). With COC(=O)[C@@H]1[C@@H](CO)[C@@H]2Cn3c(ccc(-c4ccccc4F)c3=O)[C@@H]2N1CC1CCOCC1 the CPE inhibition was -7.38% (inactive). For COc1ccc(NC(=O)N(C)C[C@H]2OCCCC[C@H](C)Oc3ccc(NC(=O)NC4CCCCC4)cc3C(=O)N([C@@H](C)CO)C[C@@H]2C)cc1, the CPE inhibition was 76.4% (active). For CCOC(=O)[C@]12CCCC=C1N(Cc1ccc3c(c1)OCO3)C(=O)[C@H](CC(=O)N1CCN(C(=O)c3ccco3)CC1)C2, the CPE inhibition was -2.94% (inactive). In the case of C[C@H]1COC(=O)[C@H](CC(=O)OC(C)(C)C)C/C=C\C[C@@H](CC(=O)N[C@H](CO)Cc2ccccc2)C(=O)N1, the CPE inhibition was 15.2% (inactive). In the case of COc1ccc2c3c(n(C)c2c1)[C@@H](CO)N(CC1CC1)CC31CN(C(=O)Nc2c(C)noc2C)C1, the CPE inhibition was 7.58% (inactive). With COCC#Cc1cnc2c(c1)C(=O)N([C@H](C)CO)C[C@H](C)[C@H](CN(C)C(=O)C1CCOCC1)O2 the CPE inhibition was 8% (inactive). In the case of COCC(=O)N(C)C[C@@H]1Oc2cc(C#CCC(C)C)ccc2S(=O)(=O)N([C@@H](C)CO)C[C@@H]1C, the CPE inhibition was -6.44% (inactive). For CCCNC(=O)N1[C@@H]2CNC[C@H]1C2c1ccc(-c2ccccc2)cc1 (stereo partly specified), the CPE inhibition was -5.46% (inactive) and 6.08% (inactive). In the case of CC(C)NC(=O)N1C[C@H]2[C@@H](c3ccccc31)[C@H](CO)N2C(=O)c1ccccc1F, the CPE inhibition was -10% (inactive). For CO[C@@H]1CN(C)C(=O)c2ccc(NC(=O)c3ccc(F)cc3)cc2OC[C@H](C)N(C(=O)c2ccc(F)cc2)C[C@@H]1C, the CPE inhibition was -1.44% (inactive). With OC[C@H]1[C@H](c2ccc(-c3cccnc3)cc2)[C@H]2CN(Cc3ccccn3)CCCCN21 the CPE inhibition was 3.13% (inactive). For CCCC(=O)N1CCC2(CC1)CN(C(=O)C1CCCCC1)[C@@H](CO)c1[nH]c3cc(OC)ccc3c12, the CPE inhibition was 0.105% (inactive). In the case of CC(C)c1nc(CNC(=O)CC2C(=O)NCCN2Cc2cccc(F)c2F)cs1 (stereo unspecified), the CPE inhibition was -4.34% (inactive). In the case of CN(C)C(=O)[C@@H]1[C@@H](CO)[C@@H]2Cn3c(cccc3=O)[C@@H]2N1C(=O)C1CCC1, the CPE inhibition was -0.032% (inactive). For O=C(NCCc1c[nH]c2ccccc12)c1cccc(Br)c1, the CPE inhibition was 0.922% (inactive). For C[C@H]1CN([C@@H](C)CO)C(=O)c2cccc(NC(=O)c3ccncc3)c2O[C@@H]1CN(C)C, the CPE inhibition was -3.46% (inactive). With Cc1ccc2c(c1)NC(=O)[C@@]1(C)[C@@H](c3ccccc3)[C@H]3COc4ccc(Cl)cc4[C@@H]3N1C2=O the CPE inhibition was 82.7% (active). With CCC(=O)Nc1ccc2c(c1)C(=O)N(C)C[C@H](OC)[C@H](C)CN(CCC(F)(F)F)[C@H](C)CO2 the CPE inhibition was -10.4% (inactive). In the case of C[C@H]1CCCCO[C@H](CN(C)C(=O)NC2CCCCC2)[C@@H](C)CN([C@@H](C)CO)C(=O)c2cc(NC(=O)Nc3ccc4c(c3)OCO4)ccc2O1, the CPE inhibition was 34.9% (active). For COc1ccc(-c2cn(CC[C@@H]3CC[C@@H](NC(=O)CCN4CCCCC4)[C@@H](CO)O3)nn2)cc1, the CPE inhibition was -1.31% (inactive). In the case of COc1cccc(NC(=O)CN(C)CC(=O)Nc2ccc3c(c2)CCC3)c1, the CPE inhibition was 4.15% (inactive). With CN(C)C(=O)c1ccc(-c2ccc(C3[C@H]4CNC[C@@H]3N4C(=O)Nc3cc(F)ccc3F)cc2)cc1 (stereo partly specified) the CPE inhibition was 1.83% (inactive). For CO[C@@H]1CN(C)C(=O)c2cc(NC(=O)C3CCOCC3)ccc2OC[C@@H](C)NC[C@@H]1C, the CPE inhibition was 23.2% (active). In the case of COc1ccc(CCNC(=S)N2CCN(S(=O)(=O)c3ccc(Cl)cc3)CC2)cc1, the CPE inhibition was 0.363% (inactive). In the case of CC(=O)N(C)C[C@@H]1Oc2ncc(C#CCc3ccccc3)cc2C(=O)N([C@H](C)CO)C[C@H]1C, the CPE inhibition was 13.5% (inactive). For C[C@@H]1CN([C@H](C)CO)C(=O)c2cc(NC(=O)Nc3ccccc3)ccc2O[C@@H](C)CCCCO[C@@H]1CN(C)Cc1ccncc1, the CPE inhibition was -2.85% (inactive). With COc1ccc(S(=O)(=O)N(C)C[C@H]2OCCCC[C@@H](C)Oc3ccc(NC(=O)c4ccncc4)cc3C(=O)N([C@H](C)CO)C[C@@H]2C)cc1 the CPE inhibition was -4.42% (inactive). For COc1ccc(NC(=O)N(C)C[C@@H]2Oc3ccc(NS(=O)(=O)c4ccc(OC)cc4)cc3CC(=O)N([C@H](C)CO)C[C@H]2C)cc1, the CPE inhibition was 11.3% (inactive). In the case of COc1ccccc1CNC(=O)C[C@H]1CC[C@@H]2[C@H](COC[C@H](O)CN2Cc2ccccc2)O1, the CPE inhibition was -0.546% (inactive). In the case of CCCNC(=O)[C@H]1[C@H](CO)[C@H]2Cn3c(ccc(-c4cccc(F)c4)c3=O)[C@@H]1N2C(=O)CC, the CPE inhibition was 0.06% (inactive). With CCC(CO)Oc1cc(NC(=O)c2cccc3ccccc23)c2ncn(C(C)C)c2c1 (stereo unspecified) the CPE inhibition was -11.1% (inactive). In the case of Cc1cccc(-c2ccc(C3[C@H]4CNC[C@@H]3N4S(=O)(=O)c3ccccc3F)cc2)c1 (stereo partly specified), the CPE inhibition was -1.96% (inactive) and 22.1% (active). With CC(C)NC(=O)N(C)C[C@H]1Oc2c(NC(=O)C3CCCCC3)cccc2C(=O)N([C@@H](C)CO)C[C@H]1C the CPE inhibition was -3.61% (inactive). For COc1ccccc1-c1sc2ccccc2c1-c1ccc(Br)nc1, the CPE inhibition was 24.6% (active). With O=C(NCc1ccccc1)C1=C[C@H](C2CC2)C[C@H](OCc2ccc(CO)cc2)O1 the CPE inhibition was -16.3% (inactive) and 0.479% (inactive). With COc1cccc(NC(=O)CN(C)C(=O)/C=C/c2cn(-c3ccccc3)nc2-c2cccs2)c1 the CPE inhibition was -12.9% (inactive). With CN1C(=O)c2cc(NC(=O)C3CC3)ccc2OC[C@@H]2O[C@@H](CC(=O)NCC3CCCCC3)CC[C@@H]21 the CPE inhibition was -7.29% (inactive). For Nc1ccccc1-c1cn(CC(=O)Nc2ccon2)nn1, the CPE inhibition was 15.8% (inactive). In the case of C[C@@H]1CN([C@@H](C)CO)S(=O)(=O)c2ccc(C3=CCCCC3)cc2O[C@@H]1CN(C)Cc1cccc(C(=O)O)c1, the CPE inhibition was 0.212% (inactive). With Clc1ccc(-c2csc(-c3ccncc3)n2)cc1 the CPE inhibition was 2.38% (inactive). In the case of CC(C)c1nc2cc(C(=O)NC(C)c3cnn(C)c3)ccc2o1 (stereo unspecified), the CPE inhibition was 1.88% (inactive). With CCN1C(=O)[C@H]2[C@@H](c3ccccc3)N[C@]3(CCCN(Cc4ccc(C)cc4)C3=O)[C@H]2C1=O the CPE inhibition was -9.89% (inactive). With O=C(N/N=C/c1ccccn1)c1ccc(S(=O)(=O)N2CCCCCC2)cc1 the CPE inhibition was 0.844% (inactive). In the case of CCCC#Cc1cnc2c(c1)C(=O)N([C@H](C)CO)C[C@@H](C)[C@@H](CN(C)C(=O)C1CCOCC1)O2, the CPE inhibition was -8.59% (inactive). In the case of COc1ccc(NC(=O)Nc2ccc3c(c2)CC(=O)N([C@@H](C)CO)C[C@@H](C)[C@@H](CN(C)Cc2ccc(C(F)(F)F)cc2)O3)cc1, the CPE inhibition was -24.3% (inactive). With C[C@H](CO)N1C[C@H](C)[C@@H](CN(C)C(=O)C2CC2)Oc2ncc(-c3cccc(C#N)c3)cc2C1=O the CPE inhibition was -9.11% (inactive). For CCCN1C[C@@H](C)[C@@H](OC)CN(C)C(=O)c2ccc(NC(=O)CC(F)(F)F)cc2OC[C@H]1C, the CPE inhibition was 1.09% (inactive). For C[C@H](CO)N1C[C@H](C)[C@@H](CN(C)Cc2cncnc2)Oc2cc(-c3ccccc3)ccc2S1(=O)=O, the CPE inhibition was -3.98% (inactive). In the case of CC(=O)Nc1cccc(-c2ccnc3c2CC(C)(C(=O)NCc2ccco2)O3)c1 (stereo unspecified), the CPE inhibition was 32.1% (active). For CCC1(CC)NC(=O)N(Cc2nc3ccccc3s2)C1=O, the CPE inhibition was -2.84% (inactive). With C[C@@H]1CN([C@H](C)CO)C(=O)c2cc(C#Cc3ccccn3)cnc2O[C@H]1CN(C)CC1CCOCC1 the CPE inhibition was -1.46% (inactive). For O=C(CSc1nc2ccccc2c(=O)n1-c1ccc(F)cc1)NC1CC1, the CPE inhibition was -10.2% (inactive). For C[C@@H]1CCCCO[C@H](CN(C)C(=O)Cc2ccccc2)[C@H](C)CN([C@@H](C)CO)C(=O)c2cc(NS(=O)(=O)c3ccc(F)cc3)ccc2O1, the CPE inhibition was -10.6% (inactive). In the case of CCCCCCn1c(=O)n2n(c1=O)C[C@]1(OC(=O)NCc3ccc(OC)c(OC)c3)CN(S(=O)(=O)c3ccc(C)cc3)C[C@]1(O)C2, the CPE inhibition was 33.2% (active). For C[C@@H]1CN([C@@H](C)CO)S(=O)(=O)c2ccc(-c3cccc(C(=O)N(C)C)c3)cc2O[C@@H]1CN(C)C, the CPE inhibition was -3.85% (inactive). For CC(Oc1ccc(Br)cc1)C(=O)NCC(c1ccco1)N1CCCCC1 (stereo unspecified), the CPE inhibition was -0.377% (inactive). In the case of C[C@@H]1CCCCO[C@@H](CN(C)S(=O)(=O)c2ccccc2)[C@@H](C)CN([C@@H](C)CO)C(=O)c2cc(NS(=O)(=O)c3cn(C)cn3)ccc2O1, the CPE inhibition was -3.06% (inactive). In the case of Cc1ccc(CCN2CC(C(=O)NCCc3ccccc3)CC2=O)cc1 (stereo unspecified), the CPE inhibition was 34.2% (active). With CC(=O)Nc1ccc2c(c1)C(=O)N(C)[C@@H]1CC[C@@H](CC(=O)NCC3CCCCC3)O[C@@H]1CO2 the CPE inhibition was -1.94% (inactive). In the case of COCC(=O)N1CCC2(CC1)CN(C(=O)Nc1ccccc1F)[C@@H](CO)c1c2c2ccc(OC)cc2n1C, the CPE inhibition was -0.316% (inactive). In the case of Cc1ccc(-n2nc3c(c2NC(=O)CCC2CCCCC2)CS(=O)C3)cc1 (stereo unspecified), the CPE inhibition was -3.75% (inactive).
